Compounds with a hit are over-represented: about 3.4% of the library has one in this group of screens.
TEAD-YAP inh – TEAD-YAP interaction inhibition | HEK-TIYL cells, TEAD-Gal4/YAP UAS-luciferase luminescence | inhibition, % at 9.12 µM | 640,000 compounds, 1.4% hits | AID 1259422; in the data active means inhibition above about 32%;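 further: 0% = median of test compound wells and 100% = reference inhibitor wells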
MITF primary – human MITF inhibition, primary screen. O75030. AlphaScreen MITF homodimerization, bead proximity signal. inhibition, % at 2.6 µM. 650,000 compounds, 0.91% hits; in the data active means inhibition above about 50%;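 further: 0% = vehicle wells with protein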
GPR151 ag – activators of human GPR151; Q8TDV0; PathHunter beta-arrestin GPR151 cells, luminescence; activation, % at 11.2 µM; 650,000 compounds, 1% hits; AID 1508602; in the data active means activation above about 4.9%;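 further: 0% = median of compound wells and 100% = cells with positive control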
FBW7 activator – activators of human E3 ligase FBW7; Q969H0; AlphaScreen FBW7–phospho-cyclin E peptide binding, activator screen; normalized activity (activation), % at 26.1 µM; 650,000 compounds, 0.13% hits; in the data active means normalized activity above about 1.9%;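 further: purified mutant Fbw7 with reduced substrate affinity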
GPR151 conf act – human GPR151 activation, confirmation screen | shares compounds with GPR151 ag | GPR151 PathHunter beta-arrestin cells, luminescence, 90 min; % of EA-reagent control over plate median | activation, % at 11.2 µM | 6,700 tested, under 10 active | AID 1508609;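 active means mean percent activation across replicates above the confirmation screen cutoff of 4.91%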
GPR119 counter – counter-screen for GPR151 activators: effect on human GPR119 | shares compounds with GPR151 ag | GPR119 PathHunter beta-arrestin cells, luminescence, 90 min; 0 = compound-well median, 100 = enzyme-acceptor control | activation, % at 11.2 µM | 6,700 compounds, 0.3% hits | AID 1508611;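 active means mean percent activation in the counterscreen above 29.09%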;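 further: counterscreen on off-target GPR119 to flag nonselective hits from the GPR151 activator screen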
Target sequence (Q8TDV5 whole entry, looked up): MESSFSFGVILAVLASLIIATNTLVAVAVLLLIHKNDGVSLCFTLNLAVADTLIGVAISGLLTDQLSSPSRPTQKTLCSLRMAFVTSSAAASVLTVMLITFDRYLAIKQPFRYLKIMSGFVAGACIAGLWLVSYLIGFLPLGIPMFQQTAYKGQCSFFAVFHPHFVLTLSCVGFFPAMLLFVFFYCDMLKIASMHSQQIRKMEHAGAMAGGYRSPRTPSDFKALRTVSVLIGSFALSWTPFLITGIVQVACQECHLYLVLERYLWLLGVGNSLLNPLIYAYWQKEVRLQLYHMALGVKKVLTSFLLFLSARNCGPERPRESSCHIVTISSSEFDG
* marks the source's active call; other numbers are inactive results; . = not tested or not shown.

SMILES	TEAD-YAP inh	MITF primary	GPR151 ag	FBW7 activator	GPR151 conf act	GPR119 counter
Cc1cc(S(=O)(=O)NC2CCCCC2)ccc1OCC(=O)Nc1ccccc1F	-8	6	5.0*	1	1	13
Oc1ccc(CCNc2nc(NCc3ccc4c(c3)OCO4)nc3c2ncn3C2CCCCC2)cc1	0	12	17*	0	0	-2
COc1ccc(C2C(C(=O)Nc3nc4ccc(Br)cc4s3)=C(C)NC3=C2C(=O)CC(C)(C)C3)cc1 (configuration not stated)	-26	-7	1	0	.	.
CCOc1ccccc1Nc1nnc(SC(C)C(=O)NC(N)=O)s1 (configuration not stated)	-9	-1	-3	0	.	.
N=C1SCC(=O)N1c1ncc(Cc2cccc(C(F)(F)F)c2)s1	23	10	-2	0	.	.
COc1cc2c(C#N)c(N3CCCCC3)nc3c2c(n1)NC1(N3)C(=O)Nc2ccccc21 (configuration not stated)	3	2	1	0	.	.
Oc1ccccc1-c1csc(Nc2ccccn2)n1	-79	-8	7.6*	0	-2	-15
CC(C)OC(=O)c1ccc(-c2ccc(/C=C(\C#N)C(N)=C(C#N)C#N)o2)cc1	-76	15	-1	1	.	.
CSc1nnc(-c2ccco2)n1-c1ccccc1	-3	3	5.1*	0	1	13
CCCCCCOC(=O)Nc1nnc(CCC)s1	0	18	12*	0	0	-5
CC1(c2ccccc2)NC(=O)N(CC(=O)c2ccc(Br)cc2)C1=O (configuration not stated)	3	-8	0	0	.	.
Cc1cc(C(F)(F)F)c(C#N)c(SC2CC(=O)N(c3ccccc3)C2=O)n1 (configuration not stated)	0	12	9.3*	1	1	0
COCCCNc1nc2nonc2nc1N1CCN(CCOc2ccccc2)CC1	8	1	7.2*	0	1	-1
COc1ccc(C(=O)N/N=C/c2ccco2)cc1	-32	21	6.9*	0	0	-7
CCN(CC)C(=O)C1CCCN(c2nc(Nc3ccc(NC(C)=O)cc3)c3ncn(CCN4CCCC4=O)c3n2)C1 (configuration not stated)	-1	-5	6.4*	0	0	-8
Cc1ccc(NC(=O)CSc2ncnc3sc(C)c(C)c23)cc1C	5	9	-1	0	.	.
O=C(NNC(=O)c1ccc(Cl)s1)Nc1ccc2c(c1)OCO2	-43	9	5.2*	0	0	-5
COc1ccc(S(=O)(=O)N2CCN(c3ccc(N4CCOCC4)nn3)CC2)c(C)c1C	18	4	0	0	.	.
COc1ccc(CCN2C(=O)c3ccc(Oc4ccc(Nc5ncnc6ccccc56)cc4)cc3C2=O)cc1OC	97*	18	6.6*	0	3	26
C#CCNc1cc(-c2ccccc2)nc2ncnn12	0	-1	7.1*	0	0	-3
c1ccc(-n2nnnc2CSc2nc3ccccc3o2)cc1	6	-6	6.6*	0	0	2
Cc1ccc(C)n1CCN1CCN(S(=O)(=O)c2ccccc2)CC1	5	-34	5.1*	0	0	-3
CCCCCCc1cc2cc(-c3csc(NC(=O)CCC(=O)N4CCc5ccccc5C4)n3)c(=O)oc2cc1O	-7	15	0	0	.	.
COc1cc(/C=C2/C(=O)N(c3ccc(I)cc3)N=C2C)ccc1O	2	7	5.4*	0	-1	2
COc1ccc(C2CC(=O)C3=C(C2)Nc2ccccc2N(C(=O)C(F)(F)F)C3c2ccccc2)cc1 (configuration not stated)	5	-11	5.1*	0	1	3
SMILES	TEAD-YAP inh	MITF primary	GPR151 ag	FBW7 activator	GPR151 conf act	GPR119 counter
CCOC(=O)C(C#N)C(=O)c1ccc(N2C(=O)CCC2=O)cc1 (configuration not stated)	14	9	6.6*	1	-1	-10
CCC(CO)Nc1ccc2ncc(-c3ccc(OC)cc3)n2n1 (configuration not stated)	16	16	0	1	.	.
CCn1c(-c2ccc(F)cc2)cnc1SCC(=O)Nc1cccc(NC(C)=O)c1	-50	17	0	0	.	.
COC(=O)c1ccc(C)c(NS(=O)(=O)c2ccc(C)c([N+](=O)[O-])c2)c1	11	10	0	0	.	.
COc1cc(CNc2ncn[nH]2)ccc1OCc1cccc(C)c1	-29	-11	5.1*	0	-1	-6
CN(C)CCN(Cc1ccccc1)Cc1ccccc1O	-1	-349	0	0	.	.
Cc1[nH]c2ccccc2c(=O)c1Br	7	11	5.6*	0	0	7
Cc1ccc(S(=O)(=O)C(CNS(=O)(=O)c2ccccc2)c2cccs2)cc1 (configuration not stated)	5	21	0	0	.	.
C=CCN1C(=O)CS/C1=N\NC(=O)c1ccccc1	-1	2	18*	0	1	4
COc1ccc(C2CCN(CC(N)=O)CC2)cc1	5	10	0	0	.	.
O=C(Cn1c(=O)oc2cc(S(=O)(=O)N3CCCC3)ccc21)NC1CCCCCCC1	11	10	3	0	.	.
COc1ccc(Cl)cc1Nc1ncnc2c1cnn2-c1ccccc1	-15	10	0	0	.	.
O=C1CC(c2nc3ccccc3n2Cc2ccccc2F)CN1c1ccccc1 (configuration not stated)	-11	-3	8.8*	0	0	-9
COc1ccc(C(/C=C2\N(C)c3ccccc3C2(C)C)C[N+](=O)[O-])cc1 (configuration not stated)	16	11	1	0	.	.
O=C(Nc1cccc(-c2ccc(N3CCCCCC3)nn2)c1)c1cccs1	-42	-6	-1	0	.	.
CC(C)(C)N1C(=O)c2ccc(C(=O)Nc3ccc([N+](=O)[O-])cc3Cl)cc2C1=O	4	4	6.6*	0	0	0
O=C(CCC(=O)OCc1ccc([N+](=O)[O-])cc1)OCc1ccc([N+](=O)[O-])cc1	-7	-2	5.5*	0	0	5
Cc1c(O)ccc(C(=O)CN2CCN(c3ccccc3F)CC2)c1O	3	-1	5.0*	0	1	1
O=C(CSCc1c(Cl)cccc1Cl)N1CCCCC1	1	6	6.1*	0	0	0
COc1ccc(/C=C2\Oc3c(ccc(O)c3CN3CCCC3)C2=O)cc1	2	15	0	0	.	.
CCOC(=O)N1CCc2c(sc(NC(=O)c3ccc(S(=O)(=O)N(CC)CC)cc3)c2C(=O)N2CCOCC2)C1	-8	-15	-1	0	.	.
Cn1cccc1/C=C1/SC(=S)N(c2cccc(C(=O)O)c2)C1=O	-26	14	0	0	.	.
N#CCSc1nc2ccccc2c(=O)n1CCc1ccccc1	-3	14	1	0	.	.
COCCN1CCCc2ccc(NS(=O)(=O)c3ccc(C)c(C)c3)cc21	7	-6	-1	0	.	.
CCOC(=O)c1c(N2C(=O)CCC2=O)sc2c1CCC(C)C2 (configuration not stated)	4	10	1	0	.	.

Source: PubChem (The Scripps Research Institute Molecular Screening Center)
